Drawing on PubChem BioAssay (NCI), this text covers growth inhibition for 19 compounds.

This is part of a sample that, as a whole, favours compounds with a hit. Of some 79,000 tested, about 15% had one in any assay. Values without a mark were called inactive. Activity calls are given as the source filed them. Rule as the data show it: active = growth inhibition above about 70%; inactive = the rest.

Experiment [1] can be described thus: NCI Yeast Anticancer Drug Screen. Data for the rad50 strain (AID 155).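 Also: 0% = growth of vehicle-only cultures of the same strain.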 Conditions: S. cerevisiae rad50 strain growth inhibition; at 50.0 µM; hits give high values. Put shortly:
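DNA repair mutant yeast, compound exposure, growth read-out; inhibition is taken relative to vehicle.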

The nature of experiment [2]: NCI Yeast Anticancer Drug Screen. Data for the mec2-1 strain (AID 157). Conditions: S. cerevisiae mec2-1 strain, at 50.0 µM, hits give high values. Put shortly:
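Vehicle-treated cultures served as reference for growth inhibition of compound-exposed mec2-1 yeast.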

Experiment [3] is described as follows: NCI Yeast Anticancer Drug Screen. Data for the sgs1 mgt1 strain (AID 161).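 Also: 0% = growth of cultures given vehicle only.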 Conditions: S. cerevisiae sgs1 mgt1 strain, at 50.0 µM, hits give high values. Put shortly:
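Inhibition of yeast growth, normalised to vehicle-treated controls, is reported for a strain bearing genetic alterations in DNA damage repair.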

Experiment [4] in a line: NCI Yeast Anticancer Drug Screen. Data for the cln2 rad14 strain (AID 165).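 Also: 0% = growth equal to vehicle treated cultures.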 Conditions: S. cerevisiae cln2 rad14 strain, at 50.0 µM, hits give high values. The method in brief: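 Each compound was tested on cln2 rad14 yeast. Inhibition of growth was calculated against vehicle-exposed controls.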
Experiment [5] is described as follows: NCI Yeast Anticancer Drug Screen. Data for the bub3 strain (AID 167). Conditions: S. cerevisiae bub3 mutant strain, at 50.0 µM, hits give high values. Put shortly: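 In this screen, a yeast mutant lacking normal mitotic checkpoint function is challenged with compound. Relative growth versus vehicle gives the inhibition value.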
A short description of experiment [6]: NCI Yeast Anticancer Drug Screen. Data for the mlh1 rad18 strain (AID 175). Conditions: S. cerevisiae mlh1 rad18 strain growth inhibition; at 50.0 µM; hits give high values. Put shortly: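 Vehicle-treated cultures served as the reference for growth inhibition in a yeast strain carrying DNA damage repair alterations exposed to each compound.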

On to `C1=[N+](c2ccccc2)CCN1c1ccccc1`, for which the growth inhibition in experiment [1] was -0.7%; in experiment [2] it was -18.9%; in experiment [3] it was -22.1%; in experiment [4], -27.3%; in experiment [5], -32.1%; in experiment [6] it was -20.5%.
For `CC(C)CC(NC(=O)c1cc([N+](=O)[O-])cc([N+](=O)[O-])c1)C(=O)O` (centres undefined), the growth inhibition in experiment [1] is -2%; in experiment [2] it was -2.7%; in experiment [3], 16.1%; in experiment [4], 8.5%; in experiment [5] it was -41.2%; in experiment [6], -5.5%.
As to `CCCCSC(CC(O)C(O)COC(=O)c1ccc([N+](=O)[O-])cc1)SCCCC` (centres undefined), the growth inhibition in experiment [1] is -12.1%; in experiment [2], 1.95%; in experiment [3], 2.7%; in experiment [4], 13%; in experiment [5], -4.85%; in experiment [6] it was -5.85%.
`COc1c(OC)c(C2(O)C(=O)N(C)c3ccccc32)c2c(c1C1(O)C(=O)N(C)c3ccccc31)OCO2` (centres undefined): the growth inhibition was 4.25% in experiment [1]; 1.7% in experiment [2]; -14.9% in experiment [3]; 1.2% in experiment [4]; 3.05% in experiment [5]; 22.9% in experiment [6].
As for `CNC(=O)c1ccc(C(=O)NC)cc1`, the growth inhibition in experiment [1] is -19.1%; in experiment [2] it was -26.1%; in experiment [3], -42.9%; in experiment [4] it was 3.95%; in experiment [5] it was -41.9%; in experiment [6] it was -1.75%.
In the case of `COc1ccc(C2C3=C(CC(C)(C)CC3=O)Oc3cc4c(cc32)OCO4)cc1` (centres undefined), the growth inhibition in experiment [1] was -2.7%; in experiment [2], -0.05%; in experiment [3], -25%; in experiment [4] it was -0.45%; in experiment [5], 0%; in experiment [6] it was -4.95%.
In the case of `O=[N+]([O-])c1ccc(-c2nnn(Cc3ccco3)c2N2CCCCC2)cc1`, the growth inhibition is 69.6% in experiment [1]; 70.7% (active) in experiment [2]; 91.2% (active) in experiment [3]; 84.2% (active) in experiment [4]; 95.7% (active) in experiment [5]; 81.3% (active) in experiment [6].
With `COc1cc2c(cc1OC)C(=O)/C(=C/c1ccccc1)CC2`, the growth inhibition in experiment [1] is 6.95%; in experiment [2] it was -6.45%; in experiment [3] it was 12.2%; in experiment [4] it was 11.8%; in experiment [5], 37%; in experiment [6] it was 28.6%.
For the compound `O=C(OCC(O)C(O)C(O)C(O)COC(=O)c1ccccc1)c1ccccc1` (centres undefined) (tested in a mixture with another compound), the growth inhibition in experiment [1] was -0.9%; in experiment [2], 3.6%; in experiment [3] it was -0.75%; in experiment [4], -29.6%; in experiment [5] it was 0.85%; in experiment [6], 12.2%.
For the compound `CCOC(=O)CSc1ncnc2nc[nH]c12`, the growth inhibition in experiment [1] was 31.2%; in experiment [2] it was -9.35%; in experiment [3], -6%; in experiment [4] it was 6.25%; in experiment [5], 17%; in experiment [6], 9.75%.
As for `CCN(CC)c1cc2oc(=O)cc(C)c2cc1NC(=O)c1cc([N+](=O)[O-])cc([N+](=O)[O-])c1`, the growth inhibition in experiment [1] was -0.6%; in experiment [2] it was -0.7%; in experiment [3], -2.1%; in experiment [4] it was -0.4%; in experiment [5] it was 0%; in experiment [6] it was 15.3%.
Consider `N#Cc1c(-c2ccc(Cl)cc2)c(C#N)c(=O)n(NS(=O)(=O)c2ccccc2)c1O`, for which the growth inhibition was 17.5% in experiment [1]; 46.9% in experiment [2]; 41.7% in experiment [3]; 48% in experiment [4]; 47% in experiment [5]; 50.2% in experiment [6].
Turning to `CN(C)CCNc1cccc2oc3ccc(O)cc3c(=O)c12`, the growth inhibition in experiment [1] is 8.2%; in experiment [2], -4.95%; in experiment [3] it was 9.55%; in experiment [4] it was -2.3%; in experiment [5], -4.95%; in experiment [6] it was 7.4%.
In the case of `CN(C)c1ccc(C(=O)C2CCCCC2)cc1`, the growth inhibition in experiment [1] is 29.1%; in experiment [2], 7.5%; in experiment [3] it was 13.6%; in experiment [4] it was -4.8%; in experiment [5], -5.2%; in experiment [6], 21.8%.
Turning to `COC(=O)CNC(=O)C(Cc1ccccc1)NC(=O)OCc1ccccc1` (centres undefined), the growth inhibition is -4.95% in experiment [1]; -3.75% in experiment [2]; -1.55% in experiment [3]; 1.9% in experiment [4]; 15.8% in experiment [5]; -3.3% in experiment [6].
With `c1ccc(C(c2ccc3c(c2)CCCC3)C(c2ccccc2)(c2ccccc2)c2ccccc2)cc1` (centres undefined), the growth inhibition in experiment [1] is -0.05%; in experiment [2] it was -0.05%; in experiment [3] it was 4.7%; in experiment [4], 16.5%; in experiment [5] it was -3.65%; in experiment [6], 25.4%.
As to `CC(=O)OC1C(C2COCO2)OCOC1C1COCO1` (centres undefined), the growth inhibition in experiment [1] is -3.3%; in experiment [2], -7.15%; in experiment [3] it was 3.5%; in experiment [4] it was -16.6%; in experiment [5], -6.65%; in experiment [6], -18%.
Take `CC(=O)c1nc(C#N)c(N)o1`: the growth inhibition in experiment [1] was 1.9%; in experiment [2], -3.55%; in experiment [3] it was -17.7%; in experiment [4] it was 20.8%; in experiment [5], -20.2%; in experiment [6], -23.4%.
For `N=S(c1ccccc1)c1ccccc1[N+](=O)[O-]` (centres undefined), the growth inhibition in experiment [1] is 16.2%; in experiment [2], -6.65%; in experiment [3], 18.6%; in experiment [4], 11.8%; in experiment [5], 4.35%; in experiment [6] it was -3.45%.
